# Screening data (PubChem)
# D1 PAM: Potentiators of Human D1 Dopamine Receptor: qHTS | D(1A) dopamine receptor (Homo sapiens), P21728 | HEK293 TREx D1 cells, calcium flux, dopamine EC20 potentiation | potentiation, % at 10 µM | 360,000 tested, 0.036% active | AID 504651, 2011; in the data active = potentiation above about 30%; note: 0% is about no effect
# TRHR agonist: qHTS for Small Molecule Agonists and Allosteric Enhancers of Human TRH Receptor: Primary Screen for Agonists; TRHR cells, calcium flux fluo-8, FDSS agonist mode; activation, % at 2 µM; 360,000 tested, 0.18% active; AID 493084, 2011; note: 0% is about no effect
# Target sequence (P34981 whole entry, looked up): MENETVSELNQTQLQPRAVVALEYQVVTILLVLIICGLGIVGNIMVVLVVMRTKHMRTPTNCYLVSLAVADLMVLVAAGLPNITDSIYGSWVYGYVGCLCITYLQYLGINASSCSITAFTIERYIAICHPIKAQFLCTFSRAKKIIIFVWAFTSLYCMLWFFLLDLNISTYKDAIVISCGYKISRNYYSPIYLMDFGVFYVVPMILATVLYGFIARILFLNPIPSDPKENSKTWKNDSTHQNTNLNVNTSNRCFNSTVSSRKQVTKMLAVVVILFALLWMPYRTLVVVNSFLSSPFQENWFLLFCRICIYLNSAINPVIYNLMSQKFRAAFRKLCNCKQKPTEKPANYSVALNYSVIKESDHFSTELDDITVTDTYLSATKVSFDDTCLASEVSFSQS
#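 Read-out: compound-evoked intracellular calcium rise in TRHR cells, fluo-8 dye, kinetic FDSS fluorescence at 1 s/cycle following a 10-cycle baseline. Cells cultured overnight before dye loading (30 min–1.5 h, RT).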
# TRHR PAM: qHTS for Small Molecule Agonists and Allosteric Enhancers of Human TRH Receptor: Primary Screen for Enhancers. TRHR cells, fluo-8 calcium fluorescence, EC20 TRH enhancement. enhancement, % at 2 µM. 360,000 tested, 0.66% active. AID 493056, 2011; in the data active = enhancement above about 30%; note: 0% is about no effect
#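 TRHR-expressing cells loaded with fluo-8 calcium dye were read kinetically (ex 480/em 530) during compound addition, then stimulated with an EC20 of TRH (10 nM final). Enhancement of the Gq-mediated intracellular calcium response was scored.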
# D1 antagonist: Antagonist of Human D 1 Dopamine Receptor: qHTS. activity change, negative = inhibition, % at 10 µM. 360,000 tested, 3.2% active. HEK293 TREx D1 cells, calcium flux, dopamine EC80; stronger effect = lower value. AID 504652, 2011; in the data active = activity change below about -30%; note: % is set by controls: 0 for no effect and ±100 for the full control effect
#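 Allosteric or orthosteric antagonism assessed as attenuation of the calcium response to EC80 dopamine, added 180 s after compound, in induced HEK293 Trex D1 cells loaded with no-wash calcium dye.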
# D1 agonist: Allosteric Agonists of the Human D1 Dopamine Receptor: qHTS. D(1A) dopamine receptor (Homo sapiens), P21728. HEK293 T-REx D1 cells, calcium flux, agonist mode. activation, % at 2 µM. 360,000 tested, 1% active; note: 0% is about no effect
#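 Inducible HEK293 T-REx D1 cells, force-coupled to calcium signalling, were plated at 4000 cells/well with tetracycline and held overnight at 30 C. After no-wash calcium dye loading, compound-evoked calcium rise over 180 s flagged agonists.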
# Numbers without * were called inactive; . = no result shown; ! = repeats disagree. A selection: hits, their analogues and other compounds. The true share with any hit is near 4.7%. Cut-off read from the data, not from the text of the source, unless noted: active = activation above about 30%; inactive = the rest.
SMILES,D1 PAM,TRHR agonist,TRHR PAM,D1 antagonist,D1 agonist
Cn1c(/C=C(\C#N)C(N)=S)ccc1-c1ccc(Br)cc1,-10,-1,10,-37*,1
Cc1c(NC(=O)OCCNC(=O)COc2ccc(Cl)cc2Cl)sc(=S)n1C,-9,0,5,-43*,15
Cc1cccc(N2CCN(C(=O)c3nn(C)c4c3CS(=O)(=O)c3ccccc3-4)CC2C)c1 (stereo not drawn),0,0,-12,-6,1
O=C(COC(=O)c1ncc(Cl)c(Cl)c1Cl)NC1CCCCCC1,-2,1,16,-44*,1
O=C(Nc1ccc(-c2nc3ccccc3s2)c(O)c1)c1ccc(Br)cc1,2,0,8,-33*,0
CC1=CC(C)(C)NC(=S)N1c1ccc(C)c(C)c1,3,-1,-2,-31*,60*
O=C(NC1CC2CCCC(C1)N2Cc1ccccc1)C1CCCCC1 (stereo not drawn),-4,1,-12,2,0
COc1ccc(Cc2nnc(C(=O)NCCCN3CCN(c4ccccc4F)CC3)o2)cc1OC,-3,0,15,-6,4
COC(=O)N/N=C\c1c(C)nn(-c2ccccc2)c1Cl,0,0,-3,-7,2
CCCN(Cc1cc2cccc(C)c2[nH]c1=O)C(=O)c1cccc(Cl)c1,-2,-1,-9,8,-2
O=C(CCc1ccccc1)NNC(=O)Nc1ccccc1,1,0,0,2,3
COC(=O)c1[nH]c2cccc(OC)c2c1NC(=O)CCN1CCC(C(N)=O)CC1,-2,0,1,-14,-1
O=C1COc2ccc(S(=O)(=O)Nc3ccc4c(c3)OCO4)cc2N1,1,0,0,-32*,6
Cc1csc(NC(=O)c2cc(-c3ccco3)nc3ccccc23)n1,-6,-2,6,-31*,-1
Cc1cc2cc(CNC(=O)Cc3ccc([N+](=O)[O-])cc3)ccc2n1C,-14,0,-1,-31*,3
CCOC(=O)N1CCN(C(=O)c2c[nH]c3ccc(S(=O)(=O)N(C)c4ccc(OCC)cc4)cc3c2=O)CC1,-19,0,24,-89*,2
COc1ccc(C(=O)NC(C(=O)NCc2ccccc2OC)C(C)C)cc1 (stereo not drawn),-8,1,-3,-13,-1
Cn1nnnc1Sc1ncnc2scc(-c3ccccc3C(F)(F)F)c12,8,-2,12,-36*!,1
CC1CCN(C(=O)CSc2n[nH]c(-c3cccs3)n2)CC1,13,-1,-1,2,4
CN(C(=O)c1ccc(NC(=O)c2ccco2)cc1)c1ccccc1,7,0,2,-14,7
CC(C)(C)OC(=O)NCC12C=CC(O1)C1C(=O)N(Cc3ccccc3)C(=O)C12 (stereo not drawn),4,0,1,-33*,18
Cc1ccc(C)c(NC(=S)N2CCCC2)c1,-1,0,10,-65*,0
CCCSc1n[nH]c(NC(C)=O)n1,-2,0,1,-5,2
COc1ccc(CNC(=O)Cn2c(=O)oc3cc(S(=O)(=O)N4CCCC4)ccc32)cc1,-1,-1,-4,-41*!,11
CCCCCC(O)CCc1n[nH]c(=S)n1-c1ccccc1 (stereo not drawn),-1,0,2,11,1
SMILES,D1 PAM,TRHR agonist,TRHR PAM,D1 antagonist,D1 agonist
CC(=O)N(C)c1ccc(NC(=O)COc2ccc(Br)cc2C)cc1,-8,0,0,-55*,17
COc1ccc(C2CCCN2C(=S)Nc2cccc(Cl)c2)cc1OC (stereo not drawn),1,0,8,-2,2
Cc1ccccc1C(=O)NNC(=S)NC(=O)c1cccs1,-9,21,-7,-29,136*
CC1CN(CC(O)COc2ccccc2C(C)(C)C)CC(C)O1 (stereo not drawn),-3,-2,-3,-31*,124*
CCN1CCN(c2ccc(NC(=O)c3cccc(OCc4ccccc4)c3)cc2)CC1,-2,-1,5,-1,39*
COc1ccccc1CNC(=O)CC(C)c1ccccc1 (stereo not drawn),-5,1,2,10,1
COc1ccc(OC)c(-c2cc(C(=O)Nc3sc4c(c3C#N)CCC(C)C4)c3ccccc3n2)c1 (stereo not drawn),-3,0,-7,-47*,3
CCOC(=O)N1CCC(N2C(=O)c3ccccc3C2Nc2ccccc2C)CC1 (stereo not drawn),3,0,0,-71*,-3
CC(C)(C)c1ccc(-c2c(C#N)c(N)nc3c2CCCC3)s1,-3,0,0,-4,1
O=C(N/N=C\c1ccc(-c2ccccc2[N+](=O)[O-])o1)C1COc2ccccc2O1 (stereo not drawn),-6,0,2,-36*,1
COC(=O)Cc1ccc(NC(=S)N2CCN(c3cccc(O)c3)CC2)cc1,-17,1,-4,-38*,13
Cc1ccc(C(=O)N(C)c2nnc(-c3ccncc3)s2)cc1,-5,0,-3,-30*,10
CCN(C(=O)COC(=O)Cc1coc2cc(C)ccc12)c1c(N)n(Cc2ccccc2)c(=O)[nH]c1=O,.,0,-1,8,2
CC(/C=N/NC(=O)c1n[nH]c2c1CCC2)=C\c1ccccc1,-1,-1,-1,-79*,4
CC1(C(=O)CSc2nc3ccccc3[nH]2)CCC(=O)O1 (stereo not drawn),-6,0,-7,-16,0
CCOC(=O)c1ccc(NC(=O)c2cc(OC)c(OC)c(OC)c2Br)cc1,-6,0,4,-2,2
COc1ccc(C(=O)NCc2nnc(SCC(=O)NCc3ccco3)o2)cc1OC,-1,1,-2,-41*,2
Cc1noc2ncnc(NCCc3ccccc3)c12,-2,2,-12,-23,23
COc1ccccc1NC(=O)C(C)OC(=O)CC1CCCCC1 (stereo not drawn),2,0,-3,-11,6
Cc1ccc(-c2c(C)c(-c3ccc(F)cc3)nc(N)c2C#N)o1,-8,0,-5,-31*,8
Cc1ccc(S(=O)(=O)Nc2ccc(NC(=O)c3c(F)c(F)c(F)c(F)c3F)cc2)cc1,-8,4,-2,-8,47*
COCCCn1c(=S)[nH]c2c(sc3ccccc32)c1=O,0,0,32*,3,4
O=[N+]([O-])c1ccc(OCCCCCN2CCOCC2)cc1,-4,0,-3,-22,7
